According to PubChem BioAssay AID1159580 (chemical genetic matrix, 2015):
The whole screen tested about 5,500 compounds, of which about 2,000 (36%) were called active. Another 18% or so got no clear call; they are omitted. No stated cut-off is given here; in the data, active means normalized growth mostly below about 0.91 (no sharp cut-off); inconclusive means no clear call, values can overlap the other calls; inactive means mostly above about 0.92. The list shows a part of the results.

Test: chemical genetic growth profiling, strain panel (AID 1159580);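 further: tested at 20 µM; growth read once vehicle control cultures reached saturation at 30 °C; 1 = growth at the plate median or of vehicle wells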
Settings: S. cerevisiae deletion strains, growth OD
[1] = locus YDR150W, strain NUM1, stronger effect = lower value
[2] = locus YGR078C, strain PAC10, stronger effect = lower value
[3] = locus YGR229C, strain SMI1, stronger effect = lower value
[4] = locus YMR263W, strain SAP30, stronger effect = lower value
[5] = locus YNL322C, strain KRE1, stronger effect = lower value
[6] = locus YPL241C, strain CIN2, stronger effect = lower value
[7] = locus YHR030C, strain SLT2, stronger effect = lower value

Measured: normalized growth

Fc1ccc(CN(C2=NCCN2)c2c(Cl)cccc2Cl)cc1
inactive: locus YAL040C, strain CLN3, stronger effect = lower value 0.945 | locus YCL061C, strain MRC1 (second series), stronger effect = lower value 1.01 | [1] 1.06 | locus YDR363W, strain ESC2, stronger effect = lower value 1.02 | locus YER002W, strain NOP16, stronger effect = lower value 1.02 | [2] 0.984 | [3] 1.01 | [4] 0.995 | locus YNL128W, strain TEP1, stronger effect = lower value 1.1 | locus YNL175C, strain NOP13, stronger effect = lower value 1.01 | locus YNL197C, strain WHI3, stronger effect = lower value 1 | locus YNL224C, strain SQS1, stronger effect = lower value 1.01 | [5] 1 | locus YOR083W, strain WHI5 (second series), stronger effect = lower value 1.05 | [6] 0.997

CC(C)(CO)[C@@H](O)C(=O)NCCC(=O)O
inactive: [7] 1.06 | locus YHR079C, strain IRE1, stronger effect = lower value 1.04 | locus YJL095W, strain BCK1, stronger effect = lower value 1.03 | locus YJR066W, strain TOR1, stronger effect = lower value 0.964 | locus YLR113W, strain HOG1, stronger effect = lower value 1.05 | locus YNL183C, strain NPR1, stronger effect = lower value 0.999 | locus YOR231W, strain MKK1, stronger effect = lower value 1.09 | locus YPL256C, strain CLN2, stronger effect = lower value 1.09

O=C(O)C12CC3CC(CC(Br)(C3)C1)C2
inactive: locus YAL013W, strain DEP1, stronger effect = lower value 1 | locus YBR229C, strain ROT2, stronger effect = lower value 0.972 | locus YDL101C, strain DUN1, stronger effect = lower value 0.984 | locus YDL134C, strain PPH21, stronger effect = lower value 1.02 | [1] 0.982 | locus YEL061C, strain CIN8, stronger effect = lower value 0.987 | [2] 0.99 | [3] 1.01 | [7] 1.06 | locus YHR087W, strain rtc3, stronger effect = lower value 0.988 | locus YJL187C, strain SWE1, stronger effect = lower value 0.945 | locus YJR043C, strain POL32, stronger effect = lower value 1.01 | locus YJR075W, strain HOC1, stronger effect = lower value 0.996 | locus YKL190W, strain CNB1, stronger effect = lower value 1.01 | locus YLR039C, strain RIC1, stronger effect = lower value 1.04 | locus YLR058C, strain SHM2 (second series), stronger effect = lower value 1 | locus YLR085C, strain ARP6, stronger effect = lower value 0.963 | locus YLR262C, strain YPT6, stronger effect = lower value 1.1 | locus YML094W, strain GIM5, stronger effect = lower value 0.991 | locus YMR219W, strain ESC1, stronger effect = lower value 0.998 | [4] 0.993 | locus YMR307W, strain GAS1, stronger effect = lower value 0.997 | locus YNL153C, strain GIM3, stronger effect = lower value 0.994 | locus YNL298W, strain CLA4 (second series), stronger effect = lower value 0.992 | [5] 0.993 | locus YNR030W, strain Alg12, stronger effect = lower value 0.997 | locus YOL006C, strain TOP1, stronger effect = lower value 1.05 | locus YPL055C, strain LGE1, stronger effect = lower value 0.976 | [6] 0.994 | locus YPR135W, strain CTF4, stronger effect = lower value 1.14
